# According to PubChem BioAssay AID686978 (National Center for Advancing Translational Sciences (NCATS), 2013):
# Where “and” joins values, the source holds several entries; their conditions need not be identical. Equal entries are not always repeated. About 64,000 (15%) of roughly 420,000 compounds were called active. About 27% were inconclusive and are not listed. These entries were drawn from the full list. Values without a mark were called inactive. Calls come from the whole dose curve; as a rule, active = well fitted inhibition curve with a large enough effect; inconclusive = small, poorly fitted or top-dose-only effect; inactive = flat fitted curve, though single readings scatter.
# Test: qHTS for Inhibitors of human tyrosyl-DNA phosphodiesterase 1 (TDP1): qHTS in cells in absence of CPT; note: nearly all actives have a fitted effect of over 55% in size
# Details: DT40 Tdp1-/- hTDP1 cells, no CPT, ATP luminescence, 48 h; activity change, negative = growth inhibition: at 46.2 µM (top of the series)
# In short: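 Compound effects on proliferation are scored in DT40 Tdp1-/-;hTDP1 cells in the absence of CPT. ATP levels (CellTiter-Glo luminescence) are recorded after a ≥48 hr, 37 °C incubation.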
# % is set by controls: 0 for no effect and ±100 for the full control effect; potency is the fitted concentration of half-maximal effect.
Structure (SMILES),"activity change, negative = growth inhibition [%]",Potency
CC(C)Cc1cc(C(=O)NCCc2ccccc2)no1,-11.1,–
COCCCNC(NC(=O)c1ccc(C)cc1)C(Cl)(Cl)Cl (stereo unspecified),–,14.6 µM (active)
COc1cc(/C=N\NC(=O)CNC(=O)c2cccc([N+](=O)[O-])c2)ccc1O,-0.0452,–
CC(NC(=O)Nc1cccc([N+](=O)[O-])c1)c1ccc2c(c1)OCO2 (stereo unspecified),-18.9,–
O=C(Nc1nc(-c2cccnc2)cs1)c1ccccc1F,3.03,–
C=CCNC(=O)c1ccccc1NC(=O)c1ccc(Cl)c(S(=O)(=O)Nc2cccc(C)c2C)c1,–,16.4 µM (active)
CC(=O)c1c(C)n(-c2ccc(N(C)C)cc2)c2ccc(OCC(N)=O)cc12,–,23.1 µM (active)
COc1ccc(C(=O)O)cc1S(=O)(=O)NCc1cccnc1,14,–
O=C(Cc1ccc(S(=O)(=O)N2CCOCC2)s1)NCCOc1ccccc1F,-16.1,–
c1ccc(-n2nnnc2NC2CCCCCC2)cc1,-18.6,–
O=C(CSc1nccc(=O)[nH]1)Nc1ccc(N2CCOCC2)c(Cl)c1,-14.9,–
COc1ccc(-c2cc(=O)oc3cc(OCC(=O)N[C@@H](Cc4c[nH]c5ccccc45)C(=O)O)ccc23)cc1,0.178,–
COCCNC(=O)CN1C(=O)CSc2ncccc21,0.779,–
CCOC(=O)N1CCC(NC(=O)C(C)n2c3ccccc3c3cnn(C)c(=O)c32)CC1 (stereo unspecified),-19,–
N#CCC(=O)N/N=C/c1cn(Cc2ccc3ccccc3c2)c2ccccc12,–,14.6 µM (active)
COc1ccc(C(=O)NNC(=O)c2cnccn2)cc1[N+](=O)[O-],-8.01,–
COc1ccc(NC(=O)C2Cc3c(-c4ccc5c(c4)OCO5)ccnc3O2)cn1 (stereo unspecified),–,4.61 µM (active)
O=C(COC(=O)c1ccccc1Br)Nc1nnc(-c2ccccc2)o1,-7.07,–
CC(=O)Nc1cccc(C(=O)OCC(=O)c2ccc3c(c2)OCO3)c1,-25.7,–
O=C(COC(=O)CCC(=O)c1cccs1)NCc1ccco1,-17.4,–
O=c1ccc(-c2ccc(S(=O)(=O)Nc3ccccc3)o2)n[nH]1,-10.7,–
C/C(=N/OC(=O)c1ccc(Br)cc1)c1ccc(C)cc1,4.62,–
CC1CCCCC1NC(=O)COC(=O)Cc1ccc(Cl)cc1 (stereo unspecified),13.6,–
Cc1cc(NC(=O)c2ccc(F)cc2)ccc1NC(=O)c1ccco1,-27.6,–
N#Cc1ccc(CN2CCN(CC(=O)Nc3ccccc3C(=O)NC3CC3)CC2)cc1,0.152,–
O=C(CCc1ccccc1)NCCc1cccs1,14.1,–

Structure (SMILES),"activity change, negative = growth inhibition [%]",Potency
Cc1ccc(C(=O)N/C(=C\c2ccc(F)cc2)C(=O)NCCN2CCOCC2)cc1,-6.92,–
COc1ccc(C(=O)NCC2CCCO2)cc1S(=O)(=O)NCc1ccc(Cl)cc1 (stereo unspecified),-20.6,–
Cc1ccc(SCc2c(C(=O)N/N=C/c3cccnc3)nnn2-c2nonc2N)cc1,-26.9,–
C=CCc1ccccc1OCC(O)CN1CCN(CCO)CC1 (stereo unspecified),20.7,–
O=C(CSc1nnc(-c2ccncc2)o1)Nc1cccc(Cl)c1,-5.19,–
COc1ccc(-n2cnc3cc(C(=O)NC4CCCC4)ccc32)cc1,-25.9,–
COc1ccc2[nH]c3c(=O)n(Cc4ccco4)cnc3c2c1,-29.2,–
CCOC(=O)c1nc(Nc2ccc(C(=O)OC)cc2)c2ccccc2n1,–,8.2 µM (active) and 20.6 µM (active)
CC(NS(=O)(=O)c1ccccc1)c1n[nH]c(=S)n1-c1ccccc1 (stereo unspecified),-1.17,–
O=C(CSc1nc2ccccc2o1)N1CCN(c2ccccc2)CC1,-26.2,–
Cn1cnc([N+](=O)[O-])c1Sc1n[nH]c(N)n1,-15,–
O=C(Nc1nc2ccc([N+](=O)[O-])cc2s1)c1ccncc1,-13.7,–
C=CC(=O)Nc1ccc(Nc2ccnc(Nc3ccc(N4CCN(C)CC4)cc3)n2)cc1,-92.1,–
CC(C)(C)C1CCC(C(=O)NCC(c2cccs2)N2CCOCC2)CC1 (stereo unspecified),–,8.2 µM (active)
COc1ccc(/C=N/Nc2nc3ccccc3o2)cc1OC,8.23,–
COCCCN(C(=O)Cn1ncc2c(=O)oc3ccc(C)cc3c21)C(C)c1ccncc1 (stereo unspecified),-2.45,–
CCCCN(CC)C(=S)Nc1ccc2nc3n(c(=O)c2c1)CCCCC3,-23.6,–
CCOC(=O)Cn1c2c(c(-c3ccccc3OC)cc1=O)CCCC2,-28.1,–
O=C(CN1CCC(O)(c2cccc(C(F)(F)F)c2)CC1)NCCc1ccccc1,–,11.6 µM (active)
CC(C)Cn1c(SCC(=O)Nc2ccc(Cl)cc2F)nc(O)cc1=O,-20.6,–
COc1ccc(C(=O)N2CCC[C@@]3(CCN(C(=O)NC(C)C)C3)C2)cc1,-2.74,–
COc1ccc(C(=O)Nc2sc(C)c(C)c2CN2CCOCC2)cc1,–,23.1 µM (active)
COc1ccc(NS(=O)(=O)c2ccc(N3CCOCC3)c(NC(=O)/C=C/C(=O)O)c2)cc1,-23.9,–
CC1(C)OC(=O)C2=C(C[C@@H](C3CCCCC3)O[C@@H]2c2ccc(Cl)cc2)O1,–,20.6 µM (active)
CC(C)Cc1cc(C(=O)Nc2cc(Br)ccc2O)no1,–,14.6 µM (active)
